Data as given in PubChem BioAssay AID463190 (Sanford-Burnham Center for Chemical Genomics, 2010).
Screen size: about 330,000 compounds; about 7,300 (2.2%) were called active.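 Rule for the calls: active = inhibition of at least 40%; inactive = the rest.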 Shown is part of a subset that was picked to be rich in actives.

Assay: growth inhibitors of tim10-1 mutant yeast, primary screen, luminescence, uHTS (AID 463190);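 note: mutant grown at 25 °C; 0% = DMSO wells with yeast and 100% = wells holding no yeast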
Details: S. cerevisiae tim10-1 ts strain growth, BacTiter-Glo, 24 h; at 20 µM; hits give high values

With `O=c1nc(N2CCOCC2)nc2n1CCO2` as the compound, how does the inhibition read?
The inhibition was -13.4% (inactive).

For `Cc1cccc(NC(=S)NCc2ccc3[nH]c4c(c3c2)CCCC4)c1`, which inhibition is on record?
The inhibition was 41.3% (active).

Which inhibition does the source give for `O=C(Nc1ccc(Cl)c(Cl)c1)c1ccccc1NC(=O)C1CC=CCC1C(=O)O` (centres undefined) here?
The inhibition was 14.6% (inactive).

With `Cc1cc(C)cc(NC(=S)NCc2ccc(F)cc2)c1` as the compound, how does the inhibition read?
The inhibition was 23.8% (inactive).

For `CCC1=[N+]([O-])C(C)(/C(C)=N\O)N(O)C1(C)C` (centres undefined), which inhibition is on record?
Its inhibition is 9.85% (inactive).

With `COc1ccc(-n2cnc3cc(NCc4ccco4)ccc32)cc1` as the compound, how does the inhibition read?
Its inhibition is 22% (inactive).

Which inhibition does the source give for `Cc1ccc([N+](=O)[O-])cc1S(=O)(=O)N1CCCN(C)CC1` here?
The inhibition was -9.68% (inactive).

Which inhibition does the source give for `COc1ccc(NC(=O)CCCN2C(=O)C(c3ccccc3)Oc3cccnc32)cc1` (centres undefined) here?
Its inhibition is 37% (inactive).

For `S=c1[nH]c2ccccc2c2ccccc12`, which inhibition is on record?
The inhibition was 40.1% (active).

For `CCOC(=O)C1(C(F)(F)F)N=C(N(C)C)OC(N(C)C)=N1`, which inhibition is on record?
Its inhibition is 0.707% (inactive).

With `CC(OC(=O)c1ccccc1OCc1ccc(Cl)cc1)C(N)=O` (centres undefined) as the compound, how does the inhibition read?
Its inhibition is -12.2% (inactive).

For `O=C(CCNC(=O)c1ccc(Br)cc1)NCCCc1ccccc1`, which inhibition is on record?
The inhibition was 7.38% (inactive).

With `N#Cc1ccccc1Sc1ccccc1C(=O)OCC(=O)NC1CCCCC1` as the compound, how does the inhibition read?
Its inhibition is 1.29% (inactive).

Which inhibition does the source give for `Cc1[nH]n(C(N)=S)c(=O)c1N=Nc1ccc(Cl)cc1Cl` here?
Its inhibition is 47.4% (active).

Which inhibition does the source give for `CCC(=O)Nc1nc2ccccc2n1Cc1ccccc1C` here?
The inhibition was 40.8% (active).

With `Cc1ccc2c(c1)c1ncnc(N3CCc4ccccc4C3)c1n2C` as the compound, how does the inhibition read?
Its inhibition is 44% (active).

With `CCOc1ccc(NC(=O)CN(C)C(=O)c2c(C)noc2C)cc1OCC` as the compound, how does the inhibition read?
Its inhibition is -5.08% (inactive).

With `O=C(COC(=O)/C=C/c1ccc(S(=O)(=O)N2CCCCCC2)cc1)NCc1ccccc1Cl` as the compound, how does the inhibition read?
Its inhibition is 35.9% (inactive).

With `Cn1c2ccccc2c(=O)c2c(O)cccc21` as the compound, how does the inhibition read?
The inhibition was 6.4% (inactive).

For `C[C@H](NC(=O)OC(C)(C)C)c1nnc(SCC(=O)Nc2ccc(Br)cc2)o1`, which inhibition is on record?
Its inhibition is 20.6% (inactive).

With `O=C1CSC(=S)N1c1ccc(Cl)c(Cl)c1` as the compound, how does the inhibition read?
The inhibition was 42% (active).

For `O=C(CC1NCCc2ccccc21)Nc1cccc(Cl)c1` (centres undefined), which inhibition is on record?
Its inhibition is 34.9% (inactive).

With `Cc1cc2nc(-c3ccc(NC(=O)c4cccnc4)cc3)oc2cc1C` as the compound, how does the inhibition read?
Its inhibition is 12.5% (inactive).

Which inhibition does the source give for `O=C(CCc1ccccc1F)N1CCN(c2ccccc2)CC1` here?
Its inhibition is 6.47% (inactive).

For `Cc1[nH]c2ccccc2c1C(=O)C(C)Sc1nnc(C2CC2)o1` (centres undefined), which inhibition is on record?
Its inhibition is -11.7% (inactive).

With `CCOC(=O)c1nnn(-c2nonc2OC)c1-c1ccccc1` as the compound, how does the inhibition read?
Its inhibition is 15.2% (inactive).

With `O=C(c1cc2cc(F)ccc2[nH]1)N1CCN(c2ccc(F)cc2)CC1` as the compound, how does the inhibition read?
The inhibition was -10.5% (inactive).

For `CCN(c1ccc(NC(=O)COC(=O)CCc2nc3ccccc3n2-c2ccccc2)cc1)C(C)C`, which inhibition is on record?
The inhibition was 13.1% (inactive).

With `CN1CCc2c(sc3c2c(NCc2ccco2)nc2nnnn23)C1` as the compound, how does the inhibition read?
Its inhibition is 21.9% (inactive).

With `CCCCC[C@H]1CN(C2CCCCC2)C(=O)[C@@H]1CC(=O)NCc1ccc(OC)cc1` as the compound, how does the inhibition read?
The inhibition was 17.9% (inactive).

Which inhibition does the source give for `O=C(NC1(C(F)(F)F)NC(=O)N(Cc2cccnc2)C1=O)c1ccccc1Cl` (centres undefined) here?
Its inhibition is 9.72% (inactive).

With `Cc1cccc(C)c1NC(=O)CN(C)C(=O)CCC(=O)c1ccccc1` as the compound, how does the inhibition read?
Its inhibition is 9.26% (inactive).

Which inhibition does the source give for `C=C(C)c1cccc(C(C)(C)NC(=O)NCCN(CC)CC)c1` here?
The inhibition was 15.8% (inactive).

For `CC(Nc1ccccc1)c1cccnc1` (centres undefined), which inhibition is on record?
Its inhibition is -3.38% (inactive).

Which inhibition does the source give for `COCCCn1c(SCc2cccc(OC)c2)nc2cc(OC)c(OC)cc2c1=N` here?
The inhibition was 28.6% (inactive).

Which inhibition does the source give for `NS(=O)(=O)c1ccc(N2C(=O)C3C4CC(C(Br)C4Br)C3C2=O)cc1` (centres undefined) here?
Its inhibition is -7.31% (inactive).

Which inhibition does the source give for `COc1ccc(OC)c(C2C3=C(N=c4s/c(=C\c5cccc(O)c5)c(=O)n42)c2ccccc2CC3)c1` (centres undefined) here?
Its inhibition is 22% (inactive).

With `CC(C)CC(=O)NC(=S)Nc1cc(C(=O)O)ccc1Cl` as the compound, how does the inhibition read?
The inhibition was -9% (inactive).

Which inhibition does the source give for `Cc1cc(C)nc(SCC(=O)N(C)C)n1` here?
Its inhibition is 9.12% (inactive).

For `O=C(OCC(=O)N1CCCC1=O)c1cc(S(=O)(=O)N2CCOCC2)ccc1Cl`, which inhibition is on record?
The inhibition was -17.2% (inactive).

For `O=C(CSc1ccc(C(F)(F)F)cc1[N+](=O)[O-])NCCOc1ccccc1`, which inhibition is on record?
The inhibition was 8.09% (inactive).

For `COc1ccc(C(=O)Nc2ccccc2C(=O)N/N=C/c2ccc(O)c(OC)c2)cc1`, which inhibition is on record?
Its inhibition is 97% (active).

With `Cc1ccc(NC(=S)Nc2ncccc2C)c(C)c1` as the compound, how does the inhibition read?
The inhibition was 36.8% (inactive).

With `Cc1ccc(NC(=O)CN2CCC3(O)CCCCC3C2c2ccc3c(c2)OCO3)c(C)c1` (centres undefined) as the compound, how does the inhibition read?
The inhibition was 45.2% (active).

For `CCCCNC(=S)N/N=C1\CCCCc2ccccc21`, which inhibition is on record?
Its inhibition is 47.7% (active).

Which inhibition does the source give for `O=C(CC1N=C2c3ccccc3N=C(SCc3ccccc3Cl)N2C1=O)NCc1ccco1` (centres undefined) here?
Its inhibition is 24.8% (inactive).

With `O=S(=O)(c1cccs1)N1CCN(CCOc2ccccc2)CC1` as the compound, how does the inhibition read?
The inhibition was 8.64% (inactive).

With `COC(=O)c1c(-c2ccsc2)oc2ccc(-c3cc(OC)c(OC)c(OC)c3)cc12` as the compound, how does the inhibition read?
The inhibition was 28.1% (inactive).

Which inhibition does the source give for `Cc1cccc(/C(N)=N/OC(=O)c2ccccc2Cl)c1` here?
Its inhibition is 59.7% (active).

For `COCCCN(C(=S)Nc1c(C)cc(C)cc1C)C(C)c1ccncc1` (centres undefined), which inhibition is on record?
The inhibition was 21.3% (inactive).

With `O=C(NCCc1ccco1)c1nn(Cc2ccccc2)c(=O)c2ccccc12` as the compound, how does the inhibition read?
The inhibition was 14.5% (inactive).

Which inhibition does the source give for `COC(=O)c1c(NC(=O)COc2ccc(Cl)cc2Cl)sc2c1CC(C)(C)NC2(C)C` here?
The inhibition was 43.6% (active).

Which inhibition does the source give for `CN(C)c1ccc(/C=C/C(=O)c2ccc(O)cc2)cc1[N+](=O)[O-]` here?
Its inhibition is 15.8% (inactive).

For `Cc1cn(COC/C=C/c2ccccc2)c(=O)[nH]c1=O`, which inhibition is on record?
The inhibition was 7.72% (inactive).

For `O=C(COC(=O)CCc1ccc(S(=O)(=O)N2CCOCC2)cc1)Nc1cccc(Cl)c1`, which inhibition is on record?
The inhibition was 5.19% (inactive).

Which inhibition does the source give for `CC(CCN1CCN=C1N(C)C)c1ccccc1` (centres undefined) here?
Its inhibition is -14.7% (inactive).

For `CCCC1CCC(=NNC(=S)NCCc2ccccc2)CC1` (centres undefined), which inhibition is on record?
The inhibition was -25.5% (inactive).

For `Clc1ccc(C2CC(c3cccs3)n3ncnc3N2)cc1Cl` (centres undefined), which inhibition is on record?
Its inhibition is 44.6% (active).

With `CC(=O)Nc1ccc(Sc2ccccc2C(=O)N2CCCC2)cn1` as the compound, how does the inhibition read?
Its inhibition is 7.35% (inactive).
